# PubChem BioAssay (NCI)
# Compounds without any hit were thinned out: in the full panel of roughly 83,000, 20% have a hit.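 Assay: single dose, 48 h. Readout: percent growth (0 = no net growth; negative = cell death). Active: <10.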 Activity calls are given as the source filed them.
# Test system: MDA-MB-231 breast
# Experiment: NCI-60 one-dose screen, 48 h (100 = growth as untreated, 0 = no growth, -100 = all killed)
# Details: 10 µM unless noted
row,Compound,growth
1,CCCC[C@H](NC(=O)[C@H]1CCCN1C)C(=O)N(C)[C@H](C[C@@H](OC(C)=O)c1nc(C(=O)N[C@@H](Cc2ccccc2)C[C@H](C)C(=O)OCC)cs1)C(C)C,3.51% (active)
2,COc1ccc2c(c1)c(-c1nc(-c3c[nH]c4ncccc34)cs1)cn2CCCCN1CCCCC1,-75.9% (active)
3,COC(=O)[C@H](Cc1ccccc1)NC(=O)c1csc([C@@H](C[C@H](C(C)C)N(C)C(=O)[C@@H](NC(=O)[C@H]2CCCN2C)C2CC2)OC(C)=O)n1,6.1% (active)
4,C[C@]12CC[C@H]3[C@@H](CC[C@]4(O)C[C@@H](O[C@@H]5O[C@H](CO)[C@@H](O[C@@H]6OC[C@@H](O)[C@H](O)[C@H]6O)[C@H](O)[C@H]5O)CC[C@]34C=O)[C@@]1(O)CC[C@@H]2C1=CC(=O)OC1,42.2% (inactive)
5,c1cc2c(c3c1CCNC3)OCO2,100% (inactive)
6,Fc1ccc2c(c1)c(-c1nc(-c3c[nH]c4ncccc34)cs1)cn2CCCCN1CCCCC1,-88.4% (active)
7,O=C(Nc1ccncc1F)c1cn(CC2CC2)c2ccccc12,109% (inactive)
8,COP(=S)(N1CC1)N1CC1,93% (inactive)
9,C/C=C(\C)C(=O)O[C@@H]1C(O)[C@H]2OC(COC(=O)CCC(=O)CCCCCC[C@H](CCCCC)O[C@@H]3OC(C)[C@H](OC(C)=O)C(O)[C@H]3O2)[C@H]1OC(=O)/C=C/c1ccccc1 (stereo partly specified),-5.32% (active)
10,CCc1ccccc1[C@@H]1C[C@]2(C)CCO[C@@H]2OO1,103% (inactive)
11,CC(=O)O[C@H](C[C@H](C(C)C)N(C)C(=O)[C@@H](NC(=O)[C@H]1CCCCN1C)C(C)(C)C)c1nc(C(=O)N[C@@H](Cc2ccccc2)C[C@H](C)C(=O)O)cs1,6.25% (active)
